For some of these results: Entries with a potency or affinity are not part of this list.

Common to all, as to design: scale not given: direction of the effect not stated beside the values
Test [1] deals with Protein translocase subunit SecA (Escherichia coli (strain K12)) (UniProt P10408). Description: Assay to Identify E. coli SecA ATPase Inhibitors. The note with it: 30 µM. The test is classed as functional.
Test [2] concerns the target T1, Ubiquitin-activating enzyme e1, putative (Leishmania donovani (strain BPK282A1)) (UniProt E9BSI1).
T1 sequence (whole entry): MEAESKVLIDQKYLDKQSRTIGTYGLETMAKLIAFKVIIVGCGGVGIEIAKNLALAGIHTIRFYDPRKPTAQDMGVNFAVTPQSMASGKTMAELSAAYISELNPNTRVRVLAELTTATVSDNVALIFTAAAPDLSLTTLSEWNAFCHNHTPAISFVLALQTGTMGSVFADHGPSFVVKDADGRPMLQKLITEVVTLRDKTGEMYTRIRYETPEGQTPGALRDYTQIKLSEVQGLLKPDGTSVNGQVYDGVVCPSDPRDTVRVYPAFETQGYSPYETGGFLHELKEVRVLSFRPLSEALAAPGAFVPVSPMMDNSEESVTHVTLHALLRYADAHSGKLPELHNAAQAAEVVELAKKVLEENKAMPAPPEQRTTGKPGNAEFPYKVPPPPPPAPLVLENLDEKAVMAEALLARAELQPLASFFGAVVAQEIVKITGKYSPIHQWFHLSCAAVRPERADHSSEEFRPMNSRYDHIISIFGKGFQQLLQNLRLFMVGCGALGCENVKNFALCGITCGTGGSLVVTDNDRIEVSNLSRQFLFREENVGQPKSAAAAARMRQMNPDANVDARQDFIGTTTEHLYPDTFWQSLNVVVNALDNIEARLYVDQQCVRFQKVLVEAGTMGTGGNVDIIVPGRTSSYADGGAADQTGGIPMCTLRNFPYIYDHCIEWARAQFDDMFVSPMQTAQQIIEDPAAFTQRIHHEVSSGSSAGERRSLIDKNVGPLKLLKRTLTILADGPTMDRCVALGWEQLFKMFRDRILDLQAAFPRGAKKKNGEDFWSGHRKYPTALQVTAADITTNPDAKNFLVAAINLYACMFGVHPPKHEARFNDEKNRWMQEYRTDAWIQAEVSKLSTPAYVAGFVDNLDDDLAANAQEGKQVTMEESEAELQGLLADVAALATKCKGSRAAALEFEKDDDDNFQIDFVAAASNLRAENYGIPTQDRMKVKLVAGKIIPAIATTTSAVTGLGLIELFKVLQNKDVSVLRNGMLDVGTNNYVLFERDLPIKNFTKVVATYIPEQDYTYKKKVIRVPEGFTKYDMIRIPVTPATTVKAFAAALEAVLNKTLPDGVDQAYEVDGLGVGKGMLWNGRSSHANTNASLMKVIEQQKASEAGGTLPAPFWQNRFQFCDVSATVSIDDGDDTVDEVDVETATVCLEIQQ
As to the kind of experiment: Leishmania donovani Ubiquitin Activating Enzyme (LdE1). The test is classed as functional. The note with it: 30 µM.

For test [3], the target named is AMP-activated protein kinase, AMPK (Homo sapiens) (UniProt P54646+O43741+P54619+Q9UGJ0+Q9Y478+Q13131+Q9UGI9). As to the kind of experiment: AMP-dependent Kinase enzyme assay. An in vitro enzyme assay that detects ADP turnover that is directly proportional to AMPK activity. This uses naive AMPK that is activated during the assay with MK-8722. Particulars: 30 µM. The test is classed as functional.

Test [4] has as its target Sialic acid-binding Ig-like lectin 9 (Homo sapiens) (UniProt Q9Y336). Description: Hs-Siglec9 ALPHAscreen SOP 20170721. The note with it: 10 µM.
The test system of another test is Trypanosoma cruzi. As to the kind of experiment: Trypanosoma cruzi phosphomannomutase and mannose-1-phosphate guanylyltransferase assay. Particulars: 10 µM. The test is classed as functional.
Test [5] addresses T2, Arginase-2, mitochondrial (Homo sapiens) (UniProt P78540).
T2 sequence (whole entry): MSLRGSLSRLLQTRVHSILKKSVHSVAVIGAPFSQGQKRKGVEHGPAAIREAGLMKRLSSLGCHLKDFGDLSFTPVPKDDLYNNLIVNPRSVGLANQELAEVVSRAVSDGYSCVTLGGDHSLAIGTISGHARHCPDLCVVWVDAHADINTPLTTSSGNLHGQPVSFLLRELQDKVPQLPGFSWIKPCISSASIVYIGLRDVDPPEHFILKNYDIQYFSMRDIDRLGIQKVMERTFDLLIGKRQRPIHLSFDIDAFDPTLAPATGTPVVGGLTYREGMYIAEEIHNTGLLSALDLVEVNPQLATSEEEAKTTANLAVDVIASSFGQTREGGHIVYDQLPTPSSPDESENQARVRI
Description: in vitro enzyme assay to detect the production of urea directly proportional to the activity of Arginase II. Also: in the data most compounds retested in dose-response had high values. The test is classed as functional. Particulars: 33.3 µM.

The target of test [6] is T3, Proteasome subunit beta (Trypanosoma cruzi) (UniProt O96673).
T3 sequence (whole entry): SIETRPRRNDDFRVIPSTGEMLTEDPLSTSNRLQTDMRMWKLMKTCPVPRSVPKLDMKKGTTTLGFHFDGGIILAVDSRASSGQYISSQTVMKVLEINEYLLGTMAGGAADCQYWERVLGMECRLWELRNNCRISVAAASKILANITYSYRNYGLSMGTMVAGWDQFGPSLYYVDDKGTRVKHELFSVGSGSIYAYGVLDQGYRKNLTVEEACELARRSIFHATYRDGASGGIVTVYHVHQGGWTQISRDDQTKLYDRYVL
As to the kind of experiment: Trypanosoma cruzi proteasome chymotrypsin-like activity (TcProtChymo) assay. Also: in the data most compounds retested in dose-response had high values. Particulars: 9.37 µM. The format is functional.

The species named for the next test is Homo sapiens. As to the kind of experiment: To identify inhibition of the IFN signalling (Jak-Stat) pathway via expression of an eGFP reporter gene under the control of an IFN-stimulated response element (ISRE) containing MxA promoter. The note with it: 30 µM. The format is functional.
Test [7] has as its target T4, Tyrosyl-tRNA synthetase, putative (Trypanosoma cruzi (strain CL Brener)) (UniProt Q4DSP6).
T4 sequence (whole entry): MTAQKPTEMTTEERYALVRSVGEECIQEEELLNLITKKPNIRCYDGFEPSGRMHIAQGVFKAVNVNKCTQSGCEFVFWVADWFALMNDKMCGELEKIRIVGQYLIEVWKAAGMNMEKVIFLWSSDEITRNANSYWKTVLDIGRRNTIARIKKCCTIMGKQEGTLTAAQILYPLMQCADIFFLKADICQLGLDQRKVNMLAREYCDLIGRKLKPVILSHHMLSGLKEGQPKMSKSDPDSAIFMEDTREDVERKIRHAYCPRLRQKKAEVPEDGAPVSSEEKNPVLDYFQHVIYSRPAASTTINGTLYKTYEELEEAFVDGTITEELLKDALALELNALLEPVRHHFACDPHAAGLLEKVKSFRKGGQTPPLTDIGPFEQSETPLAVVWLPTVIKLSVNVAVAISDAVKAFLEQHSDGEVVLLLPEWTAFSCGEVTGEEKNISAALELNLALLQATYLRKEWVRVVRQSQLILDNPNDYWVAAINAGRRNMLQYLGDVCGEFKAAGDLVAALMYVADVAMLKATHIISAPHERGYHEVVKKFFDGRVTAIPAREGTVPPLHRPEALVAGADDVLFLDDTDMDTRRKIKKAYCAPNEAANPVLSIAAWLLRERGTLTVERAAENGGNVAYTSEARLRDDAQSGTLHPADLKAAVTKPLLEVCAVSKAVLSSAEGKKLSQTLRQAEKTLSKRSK
Description: Trypanosoma cruzi tyrosyl tRNA synthetase (TcYRS) _High Tyrosine SOP. Also: in the data most compounds retested in dose-response had high values. The format is functional. The note with it: 30 µM.

Test [8] concerns the target T4, Tyrosyl-tRNA synthetase, putative (Trypanosoma cruzi (strain CL Brener)). Description: Trypanosoma cruzi tyrosyl tRNA synthetase (TcYRS) SOP. The format is functional. Particulars: 30 µM.
Test [9] deals with Chromo domain-containing protein 1 (Saccharomyces cerevisiae (strain ATCC 204508 / S288c) (Baker's yeast)) (UniProt P32657). As to the kind of experiment: ScCHD-1 Enzyme Inhibition Assay. Also: in the data most compounds retested in dose-response had high values. The test is classed as functional. Particulars: 30 µM.
Sequence of Chromo domain-containing protein 1 (Saccharomyces cerevisiae (strain ATCC 204508 / S288c) (Baker's yeast)) (P32657 whole entry, the tested form may be a part): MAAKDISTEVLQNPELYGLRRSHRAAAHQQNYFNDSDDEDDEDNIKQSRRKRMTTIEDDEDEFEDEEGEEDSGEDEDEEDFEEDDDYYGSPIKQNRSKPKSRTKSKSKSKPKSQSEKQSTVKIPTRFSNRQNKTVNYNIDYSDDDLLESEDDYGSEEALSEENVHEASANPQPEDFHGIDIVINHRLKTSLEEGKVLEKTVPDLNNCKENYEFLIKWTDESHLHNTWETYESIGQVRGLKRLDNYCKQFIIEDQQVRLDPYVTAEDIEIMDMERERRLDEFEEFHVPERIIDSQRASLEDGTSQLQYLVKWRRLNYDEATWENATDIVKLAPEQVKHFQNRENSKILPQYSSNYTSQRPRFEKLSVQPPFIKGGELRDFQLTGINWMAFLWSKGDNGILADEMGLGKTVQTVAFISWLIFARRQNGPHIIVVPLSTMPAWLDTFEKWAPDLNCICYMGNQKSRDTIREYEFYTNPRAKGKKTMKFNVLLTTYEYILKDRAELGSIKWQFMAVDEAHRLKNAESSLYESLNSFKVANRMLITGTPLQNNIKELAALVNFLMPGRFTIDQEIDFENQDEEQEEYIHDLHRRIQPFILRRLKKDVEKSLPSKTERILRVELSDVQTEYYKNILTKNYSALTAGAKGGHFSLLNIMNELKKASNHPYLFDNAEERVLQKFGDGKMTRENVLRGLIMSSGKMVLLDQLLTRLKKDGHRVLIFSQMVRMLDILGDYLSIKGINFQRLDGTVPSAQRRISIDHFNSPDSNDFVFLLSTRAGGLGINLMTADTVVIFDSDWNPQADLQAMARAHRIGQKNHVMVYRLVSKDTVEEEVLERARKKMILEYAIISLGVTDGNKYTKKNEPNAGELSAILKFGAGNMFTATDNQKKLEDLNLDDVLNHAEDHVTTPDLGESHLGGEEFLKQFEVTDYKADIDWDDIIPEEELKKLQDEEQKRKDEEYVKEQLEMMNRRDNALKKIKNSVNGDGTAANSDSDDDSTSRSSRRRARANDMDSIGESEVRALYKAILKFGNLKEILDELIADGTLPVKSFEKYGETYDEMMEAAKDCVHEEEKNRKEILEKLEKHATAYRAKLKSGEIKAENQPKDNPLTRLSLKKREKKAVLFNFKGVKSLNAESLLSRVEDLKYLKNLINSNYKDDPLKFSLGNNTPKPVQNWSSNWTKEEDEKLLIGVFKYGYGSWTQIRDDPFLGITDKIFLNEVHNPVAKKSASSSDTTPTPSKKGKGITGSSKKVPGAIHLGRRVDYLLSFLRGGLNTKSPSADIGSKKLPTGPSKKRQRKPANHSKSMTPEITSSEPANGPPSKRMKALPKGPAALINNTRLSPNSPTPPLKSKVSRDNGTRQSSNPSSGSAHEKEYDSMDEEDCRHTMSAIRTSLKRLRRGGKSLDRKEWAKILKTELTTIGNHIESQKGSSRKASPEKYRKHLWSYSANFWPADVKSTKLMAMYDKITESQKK

Sequence of Sialic acid-binding Ig-like lectin 9 (Homo sapiens) (Q9Y336 whole entry): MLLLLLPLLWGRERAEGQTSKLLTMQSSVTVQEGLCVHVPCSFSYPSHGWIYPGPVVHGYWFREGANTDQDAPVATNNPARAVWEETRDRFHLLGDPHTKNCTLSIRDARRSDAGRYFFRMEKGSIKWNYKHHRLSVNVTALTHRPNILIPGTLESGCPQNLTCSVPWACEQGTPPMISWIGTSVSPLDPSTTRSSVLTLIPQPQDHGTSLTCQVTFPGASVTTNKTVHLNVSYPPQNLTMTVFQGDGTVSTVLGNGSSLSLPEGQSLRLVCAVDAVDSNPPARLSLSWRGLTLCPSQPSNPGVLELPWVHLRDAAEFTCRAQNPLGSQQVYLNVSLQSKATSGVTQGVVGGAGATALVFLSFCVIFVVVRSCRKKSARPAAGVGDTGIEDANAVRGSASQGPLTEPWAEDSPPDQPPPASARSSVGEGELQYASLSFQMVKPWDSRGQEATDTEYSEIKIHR
Sequence of Protein translocase subunit SecA (Escherichia coli (strain K12)) (P10408 whole entry): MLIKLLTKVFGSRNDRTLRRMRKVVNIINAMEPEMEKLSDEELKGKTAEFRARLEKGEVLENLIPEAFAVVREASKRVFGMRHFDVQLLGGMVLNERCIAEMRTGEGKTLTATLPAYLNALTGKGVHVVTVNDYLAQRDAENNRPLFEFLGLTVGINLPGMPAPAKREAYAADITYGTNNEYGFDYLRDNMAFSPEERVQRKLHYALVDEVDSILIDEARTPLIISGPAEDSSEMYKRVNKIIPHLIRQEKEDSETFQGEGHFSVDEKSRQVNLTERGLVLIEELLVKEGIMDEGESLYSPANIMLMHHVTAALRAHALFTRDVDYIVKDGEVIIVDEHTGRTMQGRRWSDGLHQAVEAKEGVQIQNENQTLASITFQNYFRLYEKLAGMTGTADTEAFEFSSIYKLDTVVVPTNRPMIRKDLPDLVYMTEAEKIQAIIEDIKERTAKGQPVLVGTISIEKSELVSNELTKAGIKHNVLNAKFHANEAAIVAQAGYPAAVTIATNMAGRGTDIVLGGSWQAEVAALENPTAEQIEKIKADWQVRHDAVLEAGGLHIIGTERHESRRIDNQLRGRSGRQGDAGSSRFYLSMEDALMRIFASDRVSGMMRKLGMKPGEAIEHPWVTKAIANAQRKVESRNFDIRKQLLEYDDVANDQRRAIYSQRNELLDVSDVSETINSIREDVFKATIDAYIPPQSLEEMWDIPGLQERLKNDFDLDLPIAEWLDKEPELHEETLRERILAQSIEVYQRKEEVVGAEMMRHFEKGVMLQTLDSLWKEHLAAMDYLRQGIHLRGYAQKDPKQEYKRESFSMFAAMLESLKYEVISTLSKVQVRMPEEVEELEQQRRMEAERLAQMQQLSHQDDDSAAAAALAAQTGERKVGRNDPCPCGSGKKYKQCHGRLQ

In the case of `NC(=O)CN1CC2(CCC1=O)CCN(Cc1cc(F)ccc1Cl)CC2`, the Percent Effect in [1] was -3.36%; in test [2] it was 16%; in [3], -3.98%; in test [4] it was 13.3%; in the test with Trypanosoma cruzi, 7.5%; in test [5], 5.73%. Besides, the Percent Effect is 18% in test [6]; 8.19% in the test listed under Homo sapiens; 3.83% in test [7]; 18.5% in test [8]; -5.6% in [9].

For `O=C(c1ccc2c(c1)COC2)N1CCC(Nc2cccnn2)CC1`, the Percent Effect is -4.96% in test [1]; 13% in [2]; -6.23% in test [3]; 11.4% in [4]; 5.06% in the test on Trypanosoma cruzi; -3.56% in test [5]. Also, the Percent Effect in test [6] was 1.52%; in the test filed under Homo sapiens, 21.5%; in test [7] it was 8.74%; in test [8] it was 24.4%; in test [9], -7.05%.

`CCCc1noc(CCC(=O)N2CCCC2c2noc(C3CC3)n2)n1` (stereo not drawn): the Percent Effect in [1] is -5.01%; in test [2] it was 10.1%; in [3], 1.8%; in [4], 21.9%; in the test on Trypanosoma cruzi, -0.85%; in test [5], 1.52%. Further, the Percent Effect is -1.56% in test [6]; 12% in the test filed under Homo sapiens; 1.48% in [7]; 1.27% in test [8]; -2.93% in test [9].

For the molecule `CN(Cc1ccc(Cl)s1)C(=O)c1cccc(OCC(N)=O)c1`, the Percent Effect in [1] was 1.02%; in test [2] it was 5.41%; in test [3], 0.84%; in [4], -1.09%; in the test with Trypanosoma cruzi it was -3.09%; in test [5], 0.952%. Further, the Percent Effect was 11.2% in test [6]; 15.1% in the test listed under Homo sapiens; 4.76% in test [7]; 14.6% in [8]; -3.46% in test [9].

Take `Cc1ccc(OCCCNC(=O)NC(C)c2nncn2C)cc1` (stereo not drawn): the Percent Effect in test [1] was -4.22%; in test [2] it was 13%; in test [3], 6.68%; in test [4] it was -5.15%; with Trypanosoma cruzi it was 4.41%; in [5], 4.42%. For the same molecule, the Percent Effect was 8% in test [6]; -0.0367% in the test filed under Homo sapiens; 7.62% in test [7]; 18.8% in test [8]; -17.6% in [9].

Consider `Cn1cnc(S(=O)(=O)NCCCN2CCOCC2)c1Cl`, for which the Percent Effect is -3.33% in test [1]; 2.7% in test [2]; -5.32% in test [3]; -2.1% in test [4]; -10.5% with Trypanosoma cruzi; 26.1% in [5]. The Percent Effect in test [6] was 7.21%; in the test listed under Homo sapiens it was 16.1%; in [7] it was 4.43%; in [8] it was 3.7%; in test [9], -8.3%.

With `CC(C(=O)NCc1ccnc(N2CCN(C)CC2)c1)n1cccn1` (stereo not drawn), the Percent Effect is -0.897% in [1]; 0% in test [2]; -0.213% in test [3]; 6.59% in [4]; 7.14% in the test on Trypanosoma cruzi; 3.06% in test [5]. Moreover, the Percent Effect in test [6] was -4.18%; in the test filed under Homo sapiens it was 1.68%; in [7], 0.49%; in test [8], 7.32%; in test [9], -5.23%.

Regarding `CCCN(Cc1ccccc1)Cn1nc(C)c2c(C)onc2c1=O`, the Percent Effect is -7% in [1]; 10.8% in [2]; -10.2% in [3]; 25.6% in [4]; 4.62% in the test with Trypanosoma cruzi; -4.81% in test [5]. Moreover, the Percent Effect in test [6] is 1.98%; in the test filed under Homo sapiens it was 8.04%; in [7], 5.42%; in test [8], 18.5%; in test [9] it was -13.4%.
